Rows were chosen to be rich in hits. Some 3.5% of all compounds tested hit in one or more screens of this group.
mHTT-CaM PPI inh = inhibitors of human mutant huntingtin-calmodulin interaction; P42858; inhibition, % at 15 µM; 190,000 compounds, 3.6% hits; AlphaScreen His-mHTT/GST-CaM binding, luminescence;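 further: 0% = both proteins with DMSO and 100% = one protein alone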
Pf apPOL inh = Pf-apPOL DNA polymerase inhibition. Recombinant Pf-apPOL, molecular beacon fluorescence, 1.5 h. inhibition, % at 10 µM. 210,000 compounds, 0.25% hits. AID 1794808
* = called active by the depositor; ! = a repeat was not active. No stated cut-off is given here; in the data, active means inhibition above about 50%; inactive means the rest.

How did COCCN1C(=O)Cc2ccccc2C1C(=O)N1CCN(c2cccc(Cl)c2)CC1 (centres undefined) do in these assays?
mHTT-CaM PPI inh: 67.1*; Pf apPOL inh: -4.3

How did COc1ccccc1C1CC(c2cccc(F)c2)=NN1C(=O)CN1CCN(C)CC1 (centres undefined) do in these assays?
mHTT-CaM PPI inh: 98.8*; Pf apPOL inh: 0.3

How did Cc1ccc(Nc2ccc(NC(=O)c3snnc3C)cc2)nn1 do in these assays?
mHTT-CaM PPI inh: 100.1*; Pf apPOL inh: -4.1

How did COc1ccc(-c2nc3c(c(=O)[nH]2)CCN(S(=O)(=O)c2ccc4c(c2)CCC4)C3)cc1 do in these assays?
mHTT-CaM PPI inh: -1.8; Pf apPOL inh: 6.5

How did O=C(Nc1nc2c(s1)C(=O)CCC2)c1nc2ccccc2s1 do in these assays?
mHTT-CaM PPI inh: -9.9; Pf apPOL inh: 2.3

How did Cc1nc2c(C(=O)NCCc3ccccc3)cnn2c(C)c1Cc1ccc(Cl)cc1 do in these assays?
mHTT-CaM PPI inh: -7.0; Pf apPOL inh: -4.6

How did COc1ccc(C)cc1NC(=O)N1CCCC1c1cccc(F)c1 (centres undefined) do in these assays?
mHTT-CaM PPI inh: -5.2; Pf apPOL inh: -3.4

How did O=c1ccnc(SCc2ccc([N+](=O)[O-])cc2)[nH]1 do in these assays?
Pf apPOL inh: 0.1

Results for COc1cc(/C=C2\C(=O)NC(=O)N(c3cccc(C)c3)C2=O)cc(OC)c1O ?
mHTT-CaM PPI inh: 4.0; Pf apPOL inh: -2.9

How did c1ccc(OCCCOc2ccccc2)cc1 do in these assays?
mHTT-CaM PPI inh: -124.5; Pf apPOL inh: -2.1

How did Brc1ccc(-c2nc(-c3ccc(-c4csc(C5CC5)n4)cc3)no2)o1 do in these assays?
mHTT-CaM PPI inh: -4.3; Pf apPOL inh: 0.1

What do the screens show for `CC1=C(C(=O)Nc2cccc(C(F)(F)F)c2)C(c2ccccc2)C2=C(CC(C)(C)CC2=O)N1` (centres undefined)?
mHTT-CaM PPI inh: 92.0*; Pf apPOL inh: 0.8

What do the screens show for `CCCN1C/C(=C\c2cccc(OC)c2OC)C(=O)/C(=C/c2cccc(OC)c2OC)C1`?
mHTT-CaM PPI inh: 50.0*; Pf apPOL inh: -1.6

How did CC(C)NC(=O)N1CCCN(Cc2cccs2)CC1 do in these assays?
mHTT-CaM PPI inh: 6.1; Pf apPOL inh: -1.3

Results for O=C(Nc1ccc(F)c(F)c1)c1ccc(F)c(S(=O)(=O)NCCc2ccc(Cl)cc2)c1 ?
mHTT-CaM PPI inh: 50.0*; Pf apPOL inh: -22.7

Results for Brc1csc(CN2CCc3nc(Nc4ccccc4)ncc3C2)c1 ?
mHTT-CaM PPI inh: 0.2; Pf apPOL inh: 0.7

How did COc1ccc2nc(SC(=O)c3ccccc3)nc(C)c2c1 do in these assays?
mHTT-CaM PPI inh: 100.0*; Pf apPOL inh: -5.1

How did CC(=O)NN(C)c1ccc(C(F)(F)F)cc1NC(=S)Nc1cc(Cl)ccc1Cl do in these assays?
Pf apPOL inh: -0.6

How did CCOC(=O)c1ccc(S(=O)(=O)NCCCn2nc(-c3ccncc3)ccc2=O)cc1 do in these assays?
mHTT-CaM PPI inh: -8.2; Pf apPOL inh: -6.2

Results for CCOc1ccc(-n2c(SCC(=O)NCc3ccccc3)nc3c(c2=O)SCC3)cc1 ?
mHTT-CaM PPI inh: -12.0; Pf apPOL inh: 0.5

Results for CC(C)Oc1ccc(C(=O)Nc2c3c(nn2C(C)(C)C)CSC3)cc1 ?
mHTT-CaM PPI inh: 28.0; Pf apPOL inh: 82.8*

Results for CCN(CCN(C)C)Cc1ccc(F)cc1 ?
mHTT-CaM PPI inh: -0.8; Pf apPOL inh: 0.8

What do the screens show for `Oc1ccc(C2=Nn3c(nnc3-c3cccc(F)c3)SC2)cc1O`?
mHTT-CaM PPI inh: 39.0; Pf apPOL inh: -1.1

How did COc1cc(C=C2Oc3c(ccc4c3CN(Cc3ccccn3)CO4)C2=O)cc(OC)c1OC do in these assays?
mHTT-CaM PPI inh: 100.3*; Pf apPOL inh: -35.9

What do the screens show for `c1csc(C2Nc3cccc4cccc(c34)N2)c1`?
mHTT-CaM PPI inh: 50.1*

How did CCN1CCN(C(=O)c2cnc(-c3cccc(C)c3)nc2N(C)C)CC1 do in these assays?
mHTT-CaM PPI inh: 5.9; Pf apPOL inh: -6.1

What do the screens show for `CC1(O)CCN(Cc2cccs2)CC1N1CCCC1` (centres undefined)?
mHTT-CaM PPI inh: 35.7; Pf apPOL inh: -13.7

How did COc1cccc(C(=O)N2CCC(c3cnn(-c4cccc(F)c4)c3)CC2)c1OC do in these assays?
mHTT-CaM PPI inh: 22.6; Pf apPOL inh: -1.1

What do the screens show for `Cc1ccc(-c2n[nH]c3c2CN(C(=O)c2cccn2C)CC3)cc1`?
mHTT-CaM PPI inh: 54.6*; Pf apPOL inh: -11.5

How did N#Cc1c(N)nc2sc(C(=O)c3ccc(Cl)cc3)c(N)c2c1-c1ccc(O)cc1 do in these assays?
mHTT-CaM PPI inh: 83.0*; Pf apPOL inh: 8.5

What do the screens show for `CCNC(=O)CCC(=O)N1CC2CCCN2c2ccccc21` (centres undefined)?
mHTT-CaM PPI inh: 11.5; Pf apPOL inh: -2.6

What do the screens show for `CN1C(=O)C2CCCCN2c2ccc(C(=O)NCCCN3CCCCC3)cc21` (centres undefined)?
mHTT-CaM PPI inh: -3.5; Pf apPOL inh: -3.1

How did N#CC1=CN(c2ccc(Cl)cc2F)c2cc(Cl)ccc2S1(=O)=O do in these assays?
mHTT-CaM PPI inh: -3.3; Pf apPOL inh: -2.3

Results for CCC(=O)N1CCc2sc(C(=O)N3CCC4(CC3)OCCO4)cc2C1 ?
mHTT-CaM PPI inh: 1.4; Pf apPOL inh: -1.0

How did Cc1ccccc1CSCc1ccc(C(=O)N2CCC(c3ccncc3)CC2)o1 do in these assays?
mHTT-CaM PPI inh: 57.6*; Pf apPOL inh: -1.1

How did O=C(COc1ccccc1F)NCC1(O)CCc2ccccc21 (centres undefined) do in these assays?
mHTT-CaM PPI inh: -12.6; Pf apPOL inh: -12.9

Results for OC(CN1CCCCC1)Cn1c2ccc(Br)cc2c2cc(Br)ccc21 (centres undefined) ?
Pf apPOL inh: -3.9

Results for O=C(c1cccc(Br)c1)N1CCC(n2c(-c3ccco3)nc3cccnc32)C1 (centres undefined) ?
mHTT-CaM PPI inh: 87.0*; Pf apPOL inh: -3.8

Results for COc1ccc(C(CC(=O)N2CCCCC2)c2c(OC)cc(OC)c3ccc(=O)oc23)cc1 (centres undefined) ?
mHTT-CaM PPI inh: 33.5; Pf apPOL inh: -3.6

How did Cc1cc2c(cc(C(=O)N3CCOCC3)n2CC2CCC2)s1 do in these assays?
mHTT-CaM PPI inh: 16.0; Pf apPOL inh: -7.6

Results for Cc1ccc(NC(=O)c2cc3ccccc3oc2=O)c(Br)c1 ?
mHTT-CaM PPI inh: 5.0; Pf apPOL inh: -3.3

What do the screens show for `c1ccc2c(C3Nc4cccc5cccc(c45)N3)cccc2c1`?
mHTT-CaM PPI inh: 77.1*

How did O=C(COc1ccc(F)cc1)N1CCC(Cc2nnc(-c3ccccc3)o2)CC1 do in these assays?
mHTT-CaM PPI inh: 14.8; Pf apPOL inh: 1.1

How did Cc1ccc(C)c(NC(=O)C2CC(=O)N(CCc3c[nH]c4ccc(Cl)cc34)C2)c1 (centres undefined) do in these assays?
mHTT-CaM PPI inh: 66.7*; Pf apPOL inh: 0.7

What do the screens show for `Cc1ccccc1NC(=O)CN1CCC(c2nc(-c3ccncc3)no2)CC1`?
mHTT-CaM PPI inh: -7.2; Pf apPOL inh: -1.1

High-throughput results (PubChem BioAssay)
